Records with an inconclusive call do not appear. Calls of active or inactive are those of the source. Calls follow the shape of the dose curve; as a rule, active = well fitted curve in the direction sought with a large enough effect in the repeat runs; inconclusive = weak or mixed curves; inactive = no such curve, though single readings can be large; an effect the other way counts as inactive or inconclusive.
Experiments:
[1] = qHTS RealTime-Glo MT Cell Viability Assay in HEK293 cells - 40 hour (AID 1224874); settings: RealTime-Glo luminescence; max response: hits give low values; also: nearly all actives have a fitted effect of over 50% in size
In short: (§1)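 qHTS format; HEK293 cells with NanoLuc/prosubstrate reagent, 37 C/5% CO2 for 5 h pre-dosing; compounds 23 nL in DMSO; luminescence at each time point reflects viable cells.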

[2] = A CellTox Green Cytotoxicity Assay to monitor cytotoxicity in HEK293 cells - 24 hour (AID 1224875); also: series mostly up to about 77 µM; nearly all actives have a fitted effect of over 45% in size
In short: (§2)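 Each value comes from one timepoint of a single continuous run in which HEK293 cells with CellTox Green were exposed to compound for up to 40 h at 37 C, dye fluorescence rising with cell death.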

[3] = A CellTox Green Cytotoxicity Assay to monitor cytotoxicity in HepG2 cells - 16 hour (AID 1224876); also: nearly all actives have a fitted effect of over 45% in size
In short: (§3)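 Continuous culture of HepG2 cells with a membrane-impermeant DNA dye; rising fluorescence marks dead cells. Compound exposure lasted up to 40 h at 37 C, with reads every 8 h from 0 h.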

[4] = qHTS RealTime-Glo MT Cell Viability Assay in HepG2 cells - 32 hour (AID 1224877); also: nearly all actives have a fitted effect of over 55% in size
In short: (§4)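 HepG2 cells were seeded at 600 cells/well together with NanoLuc luciferase and a cell-permeant prosubstrate, preincubated 5 h at 37 C/5% CO2, then pin-dosed with compounds in DMSO. Nonlytic luminescence from viable cells was read at each time point.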

[5] = A CellTox Green Cytotoxicity Assay to monitor cytotoxicity in HepG2 cells - 24 hour (AID 1224878); also: nearly all actives have a fitted effect of over 45% in size
In short: as §3

[6] = A CellTox Green Cytotoxicity Assay to monitor cytotoxicity in HepG2 cells - 40 hour (AID 1224879); also: nearly all actives have a fitted effect of over 40% in size
In short: as §3

[7] = A CellTox Green Cytotoxicity Assay to monitor cytotoxicity in HEK293 cells - 32 hour (AID 1224881); also: nearly all actives have a fitted effect of over 40% in size
In short: as §2

[8] = A CellTox Green Cytotoxicity Assay to monitor cytotoxicity in HepG2 cells - 0 hour (AID 1224882); also: nearly all actives have a fitted effect of over 35% in size
In short: as §3

[9] = A CellTox Green Cytotoxicity Assay to monitor cytotoxicity in HepG2 cells - 32 hour (AID 1224883); also: nearly all actives have a fitted effect of over 50% in size
In short: as §3

[10] = A CellTox Green Cytotoxicity Assay to monitor cytotoxicity in HEK293 cells - 8 hour (AID 1224884); also: nearly all actives have a fitted effect of over 35% in size
In short: as §2

[11] = qHTS RealTime-Glo MT Cell Viability Assay in HepG2 cells - 16 hour (AID 1224885); also: nearly all actives have a fitted effect of over 50% in size
In short: as §4

[12] = qHTS RealTime-Glo MT Cell Viability Assay in HEK293 cells - 24 hour (AID 1224886); also: top concentration of the series differs between compounds; nearly all actives have a fitted effect of over 50% in size
In short: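 HEK293 cells were seeded at 600 cells/well together with NanoLuc luciferase and cell-permeant prosubstrate, preincubated 5 h at 37 C/5% CO2, then given compound in DMSO by pintool. Luminescence from viable-cell prosubstrate reduction was read repeatedly over 40 h.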

[13] = qHTS RealTime-Glo MT Cell Viability Assay in HEK293 cells - 8 hour (AID 1224887)
In short: as §1

[14] = A CellTox Green Cytotoxicity Assay to monitor cytotoxicity in HEK293 cells - 16 hour (AID 1224888); also: nearly all actives have a fitted effect of over 35% in size
In short: as §2

[15] = qHTS RealTime-Glo MT Cell Viability Assay in HepG2 cells - 0 hour (AID 1224889); also: nearly all actives have a fitted effect of over 50% in size
In short: as §4

[16] = A CellTox Green Cytotoxicity Assay to monitor cytotoxicity in HepG2 cells - 8 hour (AID 1224890); also: nearly all actives have a fitted effect of over 45% in size
In short: as §3

[17] = qHTS assay to identify small molecule antagonists of the estrogen receptor alpha (ER-alpha) signaling pathway using the BG1 cell line in the presence of 0.1 nM 17-beta-estradiol - cell viability counter screen (AID 1259241); also: nearly all actives have a fitted effect of over 40% in size
In short: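 In this screen, hormone-deprived VM7Luc4E2 cells were seeded at 4,000 per well, dosed with compound and 0.1 nM estradiol final, and incubated 22 hr at 37C and 5% CO2; fluorogenic live-cell protease signal reported viability.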

[18] = qHTS assay to identify small molecule antagonists of the androgen receptor (AR) signaling pathway using the MDA cell line in the presence of 0.5 nM R1881 - cell viability counter screen (AID 1259242); also: nearly all actives have a fitted effect of over 45% in size
In short: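 Fluorescence from CellTiter-Fluor, which reports protease activity of live cells, was read 30 min after reagent addition to MDA-kb2 cells that had been incubated 16 hr with compound and 0.5 nM R1881.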

[19] = qHTS RealTime-Glo MT Cell Viability Assay in HEK293 cells - 0 hour (AID 1224880)
In short: as §1
% is scaled to controls: 0 for no effect and ±100 for the full control effect.

CC(C)(CCC(=O)O)C(=O)O
inactive: max response [1] 0.835% | outcome [2] | outcome [3] | Potency [4] | outcome [5] | Potency [6] | outcome [7] | Potency [8] | Potency [9] | outcome [10] | outcome [11] | Potency [12] | Potency [13] | outcome [14] | Potency [15] | outcome [16] | outcome [17] | outcome [18]

Cc1ccc(C(=O)c2ccccc2)cc1
inactive: max response [1] -1.28% | outcome [2] | outcome [3] | Potency [4] | outcome [5] | Potency [6] | outcome [7] | Potency [8] | Potency [9] | outcome [10] | outcome [11] | Potency [12] | Potency [13] | outcome [14] | Potency [15] | outcome [16] | outcome [17] | outcome [18]

C=C(C)C(=O)OCC1CCCO1 (centres undefined)
inactive: max response [1] 7.57% | outcome [2] | outcome [3] | Potency [4] | outcome [5] | Potency [6] | Potency [19] | outcome [7] | Potency [9] | outcome [10] | outcome [11] | Potency [12] | Potency [13] | Potency [15] | outcome [17] | outcome [18]

CC1=CCC(O)(C(C)C)CC1 (centres undefined)
inactive: max response [1] 2.79% | outcome [2] | outcome [3] | Potency [4] | outcome [5] | Potency [19] | outcome [7] | Potency [8] | Potency [9] | outcome [10] | outcome [11] | Potency [13] | outcome [14] | Potency [15] | outcome [16] | outcome [18]

CC[N+](CC)(CC(=O)Nc1c(C)cccc1C)Cc1ccccc1 (tested in a mixture with another compound)
inactive: max response [1] -5.24% | outcome [2] | outcome [3] | Potency [4] | outcome [5] | Potency [6] | Potency [19] | outcome [7] | Potency [9] | outcome [10] | Potency [12] | Potency [13] | outcome [14] | Potency [15] | outcome [17] | outcome [18]

Cc1nc(C2CCCCC2)c(-c2ccc(S(N)(=O)=O)c(F)c2)o1
inactive: outcome [2] | outcome [3] | Potency [4] | outcome [5] | Potency [19] | outcome [7] | Potency [9] | outcome [10] | Potency [15] | outcome [16] | outcome [17] | outcome [18]

CCN[C@H]1C[C@H](C)S(=O)(=O)c2sc(S(N)(=O)=O)cc21
inactive: max response [1] -0.522% | outcome [2] | outcome [3] | Potency [4] | outcome [5] | Potency [19] | outcome [7] | Potency [8] | Potency [9] | outcome [10] | Potency [12] | Potency [13] | outcome [14] | Potency [15] | outcome [16] | outcome [17] | outcome [18]

CCOc1c(N2CCOCC2)cnn(C)c1=O
inactive: outcome [2] | outcome [3] | Potency [4] | outcome [5] | Potency [6] | Potency [19] | outcome [7] | Potency [8] | Potency [9] | outcome [10] | outcome [11] | Potency [12] | Potency [13] | outcome [14] | Potency [15] | outcome [16] | outcome [18]

C[C@@H]1CCC[C@H](C)N1
inactive: max response [1] 0.353% | outcome [2] | outcome [3] | Potency [4] | outcome [5] | Potency [6] | Potency [19] | outcome [7] | Potency [9] | outcome [10] | outcome [11] | Potency [12] | Potency [13] | outcome [14] | Potency [15] | outcome [16] | outcome [17] | outcome [18]

COC(=O)Nc1ccc(Cl)c(Cl)c1
inactive: max response [1] -27.2% | outcome [2] | outcome [3] | Potency [4] | outcome [5] | Potency [6] | Potency [19] | outcome [7] | Potency [8] | Potency [9] | outcome [10] | outcome [11] | outcome [14] | Potency [15] | outcome [16] | outcome [17] | outcome [18]

CCC(C)(CCCC(C)C)OC(C)=O (centres undefined)
inactive: outcome [2] | outcome [3] | Potency [4] | outcome [5] | Potency [6] | Potency [19] | outcome [7] | Potency [8] | Potency [9] | outcome [10] | outcome [11] | Potency [13] | outcome [14] | Potency [15] | outcome [16] | outcome [17] | outcome [18]

CC(=O)C1CCCCC1=O (centres undefined)
inactive: max response [1] 15.3% | outcome [2] | outcome [3] | Potency [4] | outcome [5] | Potency [6] | Potency [19] | outcome [7] | Potency [8] | Potency [9] | outcome [10] | Potency [12] | Potency [13] | outcome [14] | Potency [15] | outcome [17] | outcome [18]
